# From PubChem
# Most compounds without a hit are left out; they make up all but 21% or so of the library.
# Gal4-VP16 FLuc: counter-screen for ROR gamma inhibitors: Gal4-VP16 reporter | Drosophila S2 Gal4-VP16 UAS-luciferase, luminescence, 20 h | Potency, µM (top dose mostly 53.6 µM), inactives show top-dose activity, negative = inhibition, actives largely listed as inhibitors | hit rate 3.5% among 310,000;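 note: Gal4-VP16 expression switched on by copper sulfate through the metallothionein promoter; potency is the fitted concentration of half-maximal effect; nearly all actives have a fitted effect of over 50% in size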
# RORg inh: inhibitors of mouse ROR gamma transcriptional activity. P51450. Drosophila S2 Gal4-RORgamma UAS-luciferase reporter, 20 h. Potency, µM (top dose mostly 53.6 µM), for inactives: at the highest dose activity change, negative = inhibition, most hits filed as inhibitors. hit rate 5.4% among 310,000. AID 2551; note: potency is the fitted concentration of half-maximal effect; nearly all actives have a fitted effect of over 60% in size
# Target sequence (P51450 whole entry, looked up, the tested form may be a part): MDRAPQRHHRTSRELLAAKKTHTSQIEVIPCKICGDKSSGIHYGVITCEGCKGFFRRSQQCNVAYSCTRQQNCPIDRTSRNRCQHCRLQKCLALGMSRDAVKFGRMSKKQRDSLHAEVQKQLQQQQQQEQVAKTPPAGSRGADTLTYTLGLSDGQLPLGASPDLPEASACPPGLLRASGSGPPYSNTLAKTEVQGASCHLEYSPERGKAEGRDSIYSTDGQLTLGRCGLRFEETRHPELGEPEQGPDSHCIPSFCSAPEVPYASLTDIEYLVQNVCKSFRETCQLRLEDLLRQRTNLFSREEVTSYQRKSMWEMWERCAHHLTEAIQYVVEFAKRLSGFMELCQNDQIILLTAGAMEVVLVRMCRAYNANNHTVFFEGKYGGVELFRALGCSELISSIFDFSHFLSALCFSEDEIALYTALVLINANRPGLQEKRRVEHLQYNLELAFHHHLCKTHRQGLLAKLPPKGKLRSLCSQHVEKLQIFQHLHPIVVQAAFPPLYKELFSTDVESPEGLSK
#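 Read-out: Photinus luciferase luminescence; inhibitors lower reporter signal. Insect Schneider cells with Gal4-ROR gamma fusion under metallothionein promoter, UAS reporter; 700 uM final copper sulfate induction, 20 hr, ambient temperature.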
# TDP1 cell CPT: DT40-hTDP1 cell growth loss with CPT. chicken DT40 Tdp1-/-;hTDP1 cells + 20 nM CPT, ATP luminescence, 48 h. Potency, µM (titrated, usually from 46.2 µM), for inactives: at the highest dose activity change, negative = growth inhibition, most hits filed as inhibitors. hit rate 12% among 420,000; note: potency is the fitted concentration of half-maximal effect; nearly all actives have a fitted effect of over 55% in size
#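 Chicken DT40 Tdp1-/- cells complemented with human TDP1, 400 cells/well, exposed to compounds plus 20 nM camptothecin for at least 48 h at 37 C; viability read as ATP content by CellTiter-Glo luminescence.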
# TDP1 cell noCPT: qHTS for Inhibitors of human tyrosyl-DNA phosphodiesterase 1 (TDP1): qHTS in cells in absence of CPT. DT40 Tdp1-/- hTDP1 cells, no CPT, ATP luminescence, 48 h. Potency, µM (titrated, usually from 46.2 µM), for inactives: at the top dose activity change, negative = growth inhibition, actives largely listed as inhibitors. hit rate 15% among 420,000. AID 686978, 2013; note: potency is the fitted concentration of half-maximal effect; nearly all actives have a fitted effect of over 55% in size
#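 Compound effects on proliferation are scored in DT40 Tdp1-/-;hTDP1 cells in the absence of CPT. ATP levels (CellTiter-Glo luminescence) are recorded after a ≥48 hr, 37 °C incubation.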
# IL-1B inflam inh: blocks inflammasome-driven IL-1 beta release; AID 743279; hit rate 4.7% among 360,000; activity change, % at 57.5 µM; THP-1 LPS/ATP IL-1B secretion, AlphaLISA, 16 h; hits give low values; in the data active = activity change below about -50%; inconclusive = mostly about -30% to -49%
#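 Secreted IL-1B measured by AlphaLISA bead assay after 16 h compound exposure of THP-1 cells; compounds (final up to 57.5 uM) added 1 h before LPS (250 ng/mL) and ATP (1.25 mM) stimulation; lower signal means less secretion.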
# ELG1 repair inh: ELG1-dependent DNA repair inhibition; HEK293T ELG1-luciferase reporter, luminescence, 16 h; DNA damage induced by 5-fluorouridine; Potency, µM (doses to about 46.1 µM), inactives show top-dose activity change, negative = inhibition, actives largely listed as inhibitors; hit rate 2.3% among 330,000; note: potency is the fitted concentration of half-maximal effect; nearly all actives have a fitted effect of over 55% in size
#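 DMSO vehicle served as the neutral condition. Each well held 2,000 cells given 5-fluorouridine plus compound; after 16 hr at 37 °C/5% CO2, ONE-Glo was added and luciferase measured 30 min later.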
# An asterisk follows results filed as active; ? = inconclusive; . = not tested or not shown. Unless noted, calls come from the whole dose curve; as a rule, active = well fitted curve in the direction sought with a large enough effect; inconclusive = small, poorly fitted or top-dose-only effect, or another doubt; inactive = no such curve, though single readings can be large; an effect the other way counts as inactive or inconclusive. % is set by controls: 0 for no effect and ±100 for the full control effect.
SMILES,Gal4-VP16 FLuc,RORg inh,TDP1 cell CPT,TDP1 cell noCPT,IL-1B inflam inh,ELG1 repair inh
Cc1ccc(-n2c(SCc3nc(-c4ccccc4C)no3)nnc2-c2ccncc2)cc1C,.,.,23.1µM*,20.6µM*,.,.
CC(OC(=O)/C(C#N)=C/c1ccc(N(C)C)cc1)C(=O)N(C)Cc1ccccc1 (stereo unspecified),-17.6%,23.5%,?,11.6µM*,10.0,-10.7%
Cc1cc(=O)n2nc(N(C)CC(=O)NCc3ccc(Cl)cc3)sc2n1,.,.,?,-5.4%,.,.
O=C(/C=C/c1ccc(S(=O)(=O)N2CCOCC2)cc1)Nc1ccc(F)c(F)c1F,.,.,?,?,-5.5,20.6µM*
CCCCn1c(=NC(=O)c2ccco2)c(C(=O)OCC)cc2c(=O)n3ccccc3nc21,-9.3%,-24.0%,?,23.1µM*,-5.2,-27.3%
Cc1sc2nc(SCC(=O)N(C)c3ccccc3)n(C)c(=O)c2c1C,-23.9%,-8.0%,18.4µM*,13µM*,0.0,?
COc1ccc2oc(=O)c(C(=O)Nc3ccc(C(=O)O)cc3)cc2c1,.,.,5.3%,5.3%,.,.
CCCCNc1c(-c2ccc(SC(C)CC)c(OC)c2)nc2ccc(Cl)cn12 (stereo unspecified),.,.,25.9µM*,20.6µM*,-68.3*,-14.1%
Clc1cccc(-c2cccc3nccn23)c1Cl,.,.,?,?,-16.0,.
CCN1C(=O)Cc2cc(S(=O)(=O)NCCc3ccccc3)ccc21,8.3%,1.3%,-14.5%,?,-2.2,0.9%
C=CCn1c(-c2cccnc2Cl)nc2ccccc21,6.9%,-17.2%,1.3%,4.9%,-12.0,-5.2%
CCOc1ccc(CCNC(=O)c2nn(C)c3c2CSc2ccc(C)cc2-3)cc1OCC,.,.,?,13µM*,.,.
O=C(c1cc(Cl)cc(Cl)c1)N1CCOCC1,-1.0%,-8.7%,9.8%,-0.9%,7.2,?
Cc1ccc(SCc2nn(C)c(Cl)c2C=O)cc1,10.7%,18.4%,11.8%,-26.2%,3.4,?
S=C(N/N=C/c1cccs1)NC1CC2CCC1C2 (stereo unspecified),3.16µM*,0.794µM*,-27.5%,?,.,0.0%
Cn1ncc([N+](=O)[O-])c1C(=O)Nc1ccc(-c2nc3ccccc3[nH]2)cc1,?,?,?,18.4µM*,-13.6,?
COc1ccc2c(c1)O[C@@H](c1ccc3c(c1)OCO3)[C@H](OC(=O)NS(=O)(=O)c1ccc(C)cc1)C2=O,-3.6%,?,.,.,.,.
COc1ccc(OC)c(CN2CCN(CCc3ccccc3)C(CCO)C2)c1 (stereo unspecified),-2.7%,-4.8%,11.6µM*,?,-10.7,-0.3%
CC(=O)OCC(=O)C1(O)CCC2C3CCC4C(OC(C)=O)C(=O)CCC4(C)C3C(=O)CC21C (stereo unspecified),.,.,10.4%,7.4%,12.8,.
O=C(c1cc(=O)[nH]c2ccccc12)N1CCN(Cc2ccc3c(c2)OCO3)CC1,.,.,-8.4%,-5.2%,0.8,-2.0%
CCCCCCc1nc2nc(Cl)c(Cl)nc2[nH]1,.,.,18.4µM*,8.2µM*,10.6,.
O=C(N=Nc1c(O)n(Cc2ccccc2)c2ccccc12)c1ccncc1,-7.6%,-20.9%,?,?,76.4,18.3µM*
Cc1cc(Br)cn2c(Cc3ccccc3)c(C3CCCCC3)nc12,.,.,18.4µM*,16.4µM*,86.6,.
CC12CCC(C(=NO)C1=O)C2(C)C (stereo unspecified),.,.,-3.7%,9.8%,-3.0,.
COc1ccccc1-c1cnnc(N/N=C/c2ccc(-c3cccc(Br)c3)o2)n1,2µM*,1µM*,14.6µM*,23.1µM*,-22.1,8.2µM*
Cc1ccc(S(=O)(=O)N(C)C[C@H]2Oc3cc(C#CC4CCCC4)ccc3S(=O)(=O)N([C@H](C)CO)C[C@H]2C)cc1,.,.,18.4µM*,18.4µM*,-2.3,.
